Measured values published in PubChem BioAssay AID1851 (National Center for Advancing Translational Sciences (NCATS), 2009).
The campaign covered roughly 16,000 compounds. About 5,800 (36%) were called active. Not shown: some 23% with an inconclusive outcome. Calls come from the whole dose curve; as a rule, active = well fitted curve in the direction sought with a large enough effect; inconclusive = small, poorly fitted or top-dose-only effect, or effect the other way; inactive = no such curve, though single readings can be large or run the other way. The list shows a part of the results.

Biological target: Cytochrome P450 2C19 (Homo sapiens) (UniProt P33261)
Assay: Cytochrome panel assay with activity outcomes
Conditions: recombinant CYP, pro-luciferin dealkylation, luminescence, p450-cyp2c19; series mostly up to 57.1 µM; activity, negative = inhibition: at the top concentration
% is set by controls: 0 for no effect and ±100 for the full control effect.

Cytochrome P450 2C19 (Homo sapiens), sequence (P33261 whole entry, looked up): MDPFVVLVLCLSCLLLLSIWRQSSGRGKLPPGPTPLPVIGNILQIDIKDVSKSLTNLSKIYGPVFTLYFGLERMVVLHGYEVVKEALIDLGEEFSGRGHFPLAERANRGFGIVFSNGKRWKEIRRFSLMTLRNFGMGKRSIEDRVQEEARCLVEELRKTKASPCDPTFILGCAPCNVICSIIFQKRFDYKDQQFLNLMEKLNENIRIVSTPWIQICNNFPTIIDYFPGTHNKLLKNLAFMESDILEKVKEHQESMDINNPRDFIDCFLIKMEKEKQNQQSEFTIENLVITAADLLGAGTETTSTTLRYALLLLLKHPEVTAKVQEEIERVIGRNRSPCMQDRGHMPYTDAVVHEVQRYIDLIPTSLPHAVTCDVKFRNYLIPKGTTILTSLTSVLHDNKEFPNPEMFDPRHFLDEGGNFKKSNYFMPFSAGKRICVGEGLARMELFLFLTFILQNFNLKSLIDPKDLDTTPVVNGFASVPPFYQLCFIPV

activity, negative = inhibition, inactive:
C[C@@H]1C[C@H](OC(=O)[C@@H](O)c2ccccc2)CC(C)(C)N1C 37.5% [at 25.6 µM], C/C(=N\NC(=O)c1cccc(Cl)c1)c1cccc(NC(=O)C(C)C)c1 13.8%, CCNS(=O)(=O)c1ccc(NC(=O)c2cc(C(F)(F)F)nn2C)cc1 -28.8%, O=C(O)c1ccc(OCc2ccccc2)c(Cl)c1 18.7% [at 11.4 µM], N#Cc1cccc(NC(=O)N2CCCC3(CCN(C(=O)c4cc(C(F)(F)F)cc(C(F)(F)F)c4)CC3)C2)c1 -40.9%, CC(=O)N1CCC2(CC1)CN(Cc1ccccc1)C2 8.15%, NS(=O)(=O)c1ccc(NCc2cnc3ccccc3n2)cc1 20.6% [at 11.4 µM], C[C@@]1(C(NC(=O)c2ccc(-c3ccccc3)cc2)c2ccc(Cl)cc2)C[C@H]1C1CCCCC1 (some centres undefined) -8.45%, OC[C@H]1NC[C@H](O)[C@@H](O)[C@H]1O 17.1%, CC(C)(C)c1ccc(OC(=O)Nc2ccc(O)c(C(=O)O)c2)cc1 41.8% [at 11.4 µM], N/C(=N\O)c1cn([C@@H]2O[C@@H](CO)[C@H](O)[C@@H]2O)c2ncnc(NO)c12 14.4% [at 11.4 µM], Cc1c(CCC(C)C)c(-n2ccnc2C)n2c(nc3ccccc32)c1C#N 9.23%, CCOCCCNC(=O)CCS(=O)(=O)Cc1ccc(C)cc1 -54.9%, CN1CCN(c2ncncc2-c2ccc(C(=O)N(C)C)cc2)CC1 -10.9%, CC(C)/C(=N/[N+](C)(C)C)c1ccccc1 18.6% [at 11.4 µM], N#Cc1ccccc1-c1ccc2ncnc(NCCN3CCOCC3)c2c1 -23.4%, N#CCCn1nnc2ccccc21 -23.8%, COC(=O)c1ccccc1NC(=O)c1cc2nc(C3CC3)cc(C(F)(F)F)n2n1 -7.71%, Cc1ccc(S(=O)(=O)N2CCC(C(=O)NCCCOC(C)C)CC2)cc1 -28.9%, CC(=O)OC1CCC(OC(C)=O)c2c1n([O-])c(C)c(C)[n+]2=O (centres undefined) -13.8%, Cn1cccc1C(=O)N1CCC2(CC1)CN(c1ccccn1)C2 -9.16%, O=C(NCCCN1CCc2ccccc2C1)C1CCN(S(=O)(=O)N2CCCC2)CC1 -24.9%, COc1ccc(-c2nc3cnc(OC)nc3n(C)c2=O)cc1 -0.6%, O=c1c(-c2cc(F)cc(F)c2)nc2cnc(N3CCOCC3)nc2n1C1CC1 24.5%, Cc1cccc(C)c1NC(=O)CCN1C(=O)C2C3CCC(C3)C2C1=O (centres undefined) 9.83%, COCCn1c(=O)c(-c2cccs2)nc2cnc(N(C)C)nc21 -26.2%, CC(C)CN1CCC2(CC1)CCN(C(=O)c1ccncc1)CC2 -12.2%, CC(C)(C)NC[C@@H](O)c1ccc(O)c(CO)n1 27.5% [at 11.4 µM], CC1(C)O[C@H]2[C@@H](c3[nH]nc4c(=O)[nH]c(=O)[nH]c34)OC[C@H]2O1 9.71% [at 11.4 µM], CNCCc1ccccn1 6.91% [at 25.6 µM], CCN1/C(=C/c2ccc3cccc(C)c3[n+]2CC)Sc2ccccc21 -0.21%, O=C(O)C[C@H](NC(=O)CP(=O)(O)O)C(=O)O.[NH-][C@@H]1CCCC[C@@H]1[NH-].[Pt] -14.4% [at 11.4 µM], CN1CCN(c2ncc3nc(-c4cc(F)cc(F)c4)c(=O)n(Cc4cccs4)c3n2)CC1 -27%

AC50, active:
CCN(CC)c1ccc(SS(=O)(=O)O)cc1 7.08 µM, CCOC(=O)CNc1c(-c2ccccc2)nc2ccc(Cl)cn12 5.01 µM, OC(CNCc1ccc(F)cc1)(c1ccc(F)cc1)c1ccc(F)cc1 7.94 µM, O=C(NC(NCc1ccccc1)C(Cl)(Cl)Cl)c1cccnc1 (centres undefined) 4.47 µM, c1cncc(-c2nccc(NCc3cccs3)n2)c1 7.94 µM, CCCn1c(N)c(C(=O)CSc2nc(C)cs2)c(=O)n(C)c1=O 10 µM, CCCCc1n[nH]c2c1/C(=N/O)CC(c1ccccc1)C2 (centres undefined) 0.447 µM, COc1ccc(-c2cc(C(F)(F)F)nc(NCc3cccnc3)n2)cc1 2.82 µM, CNC(=O)c1ccc(-c2sc3nc(N4CCOCC4)c4c(c3c2N)CC(C)(C)OC4)o1 11.2 µM, COc1ccccc1NCc1nnc(SCC(=O)N/N=C/c2ccco2)n1-c1ccc(Cl)cc1Cl 4.47 µM, Cc1ccc(C(=O)C(OC(=O)CCC(=O)Nc2cccc(C)c2)c2ccccc2)cc1 (centres undefined) 11.2 µM, O=C(CSc1nnc(-c2ccncc2)n1Cc1ccccc1)Nc1nccs1 1.78 µM, CCCCOC(=O)Nc1ccccc1C(=O)OC 14.1 µM, CCc1ccc(C(=O)CN(C#N)c2nc(C)cc(C)n2)cc1 10 µM, O=C(Cc1ccc(Cl)cc1)Nc1cccc(-c2nnc(-c3ccco3)o2)c1 0.0158 µM, Fc1ccc(COc2ccc(Br)cc2CNCc2ccncc2)cc1 0.1 µM, CC1(C)CO[C@H](CC(=O)O)CN1 5.01 µM, O=C(O)[C@@H]1C[C@@H](C(=O)O)N1 25.1 µM, Fc1ccc(Cn2c(SCc3ccc(F)c(C(F)(F)F)c3)nnc2C(F)(F)F)cc1 2.82 µM, O=S(=O)(Nc1ccc(Cc2ccncc2)cc1)c1cccs1 0.0224 µM, Cc1ccccc1C(=O)NC(=S)NCC(=O)c1ccccc1 4.47 µM, CCn1c(SCC(=O)c2ccccc2)nnc1-c1cccs1 0.794 µM, O=[N+]([O-])c1c(NCCO)cc(Sc2nc3ccccc3s2)c2nonc12 2.51 µM, O=C(CCc1ccccc1)NNC(=O)C1CCCCC1 25.1 µM, CC(C)(C)c1ccc(C(=O)N2CCC(C(=O)NCCC3=CCCCC3)CC2)cc1 15.8 µM, Cc1c(CCO)c(=O)n(-c2ccccc2)n1S(=O)(=O)c1c(Cl)cc(Cl)cc1Cl 2.82 µM, COc1ccc(C(=O)N/N=C2/C(=O)c3c(C)cc(C)cc3CC2(C)C)cc1 3.98 µM, COc1ncc2nc(CCc3ccccc3)c(=O)n(CCc3ccccc3)c2n1 7.94 µM, CCc1ccc(NC(=O)Cn2nc(C(F)(F)F)c3c2CCC3)cc1 7.94 µM, Cc1cc(NC(=O)CCN2C(=O)C3C4CCC(C4)C3C2=O)c(C)cc1Br (centres undefined) 11.2 µM, COc1ccc(C(=O)NC(CO)c2nnc(SCc3ccc(Cl)c(Cl)c3)n2C)cc1 (centres undefined) 15.8 µM
